The whole screen tested about 360,000 compounds, of which about 2,600 (0.72%) were called active. Another 5% or so got no clear call; they are omitted. Calls follow the shape of the dose curve; as a rule, active = well fitted inhibition curve with a large enough effect; inconclusive = small, poorly fitted or top-dose-only effect; inactive = no such curve, though single readings can be large or run the other way. The full list was thinned out, with actives kept by preference.
Assay: Primary qHTS for Inhibitors of ATXN expression; also: nearly all actives have a fitted effect of over 55% in size
Settings: HEK-293 ATXN2-luciferase reporter, luminescence, 24 h; series mostly up to 57 µM
Excerpt: University of Utah School of Medicine, Salt Lake City, Utah
Spinocerebellar ataxia type 2 (SCA2) is a multisystem neurodegenerative disease caused by a dominantly acting mutation leading to expansion of a polyQ domain in the ataxin-2 protein (ATXN2). SCA2 patients develop progressive ataxia and later lose function in other neuronal systems. Prominent parkinsonian signs develop in some patients. Like many neurodegenerative disorders, no symptomatic or disease-modifying treatments are known.
The primary objective of the proposed research is to identify compounds inhibiting ATXN2 expression and to test them for efficacy in SCA2 mouse models. We have developed a cell-based assay paired with an in vivo mouse model using identical luciferase expression constructs. This approach takes advantage of an ATXN2-luciferase transgene, with the luciferase gene flanked by the upstream and downstream portions of the ATXN2 gene. Here we describe a 5-7 dose quantitative high thoroughput screen (qHTS) for compounds lowering ATXN2 expression. We screened the NIH Molecular Libraries Small Molecule Repository (MLSMR) and NCGC's mechanistically annotated (MIPE) and drug repurposing (NPC) collections of compounds for lowering expression of an ATXN2-luciferase reporter in HEK-293 cells. The assay is a multiplexed cell viability assay to ensure target reduction in the absence of cytotoxicity. Secondary qHTS assays included a CMV-luciferase reporter expressed in HEK-293 cells as well as a biochemical assay using recombinant luciferase to detect inhibitors of the reporter enzyme. Compounds that inhibit ATXN2 expression but is not cytotoxic were selected for confirmatory and secondary screens.
PROTOCOL TABLE (as described by Inglese J, Shamu CE and Guy RK. 2007)
SEQUENCE No. (e.g., 1, 2, 3, etc.); […] (e.g., Cells, Incubation, Reagent, etc.); VALUE; DESCRIPTION.
1; Cells; 4 uL; white, solid bottom, 1536-well Greiner assay plate.
2; Incubation; 2 hr; 37 degree C in 5% humidified CO2.
3; Compounds; 23 nL; Kalypsis pintool (Wako USA) equipped with a 1536-well pin head.
4; Incubation; 24 hr; 37 degree C in 5% humidified CO2.
5; Reagent; 1 uL; Gly-Phe-7-Amino-4-trifluoromethylcoumarin.
6; Incubation; 30 min; 37 degree C in 5% humidified CO2.
7; Detection; Fluorescence; ViewLux plate reader (PerkinElmer).
8; Reagent; 3 uL; SteadyGlo luciferase solution (Promega).
9; Incubation; 5 min; room temperature.
10; Detection; Luminescence; ViewLux plate reader (PerkinElmer).
NOTES (numbers refer to Sequence numbers above)
1. S2 cells expressing ATXN2-luciferase reporter were suspended in phenol-red free DMEM and dispensed in assay plates using a Multidrop Combi dispenser (Thermo Fisher Scientific).
2. Assay plates were incubated. Evaporation was prevented by covering assay plates with metal lids containing holes to allow gas diffusion.
3. Compounds were added in a dose response manner with the final concentrations of 57, 11.4, 2.28, 0.46, 0.091, 0.018, 0.0037 uM. Vehicle-only plates, with DMSO being pin-transferred to columns 5-48, were inserted uniformly at the beginning and the end of each library to monitor and record any shifts in assay performance.
5. 125 uM Gly-Phe-7-Amino-4-trifluoromethylcoumarin (MP Biomedicals) working concentration was used at a final concentration of 25 uM.
7. To assess cell viability; the assay plates were read using the ViewLux high-throughput CCD imager (PerkinElmer), wherein single end-point fluorescence measurement was acquired (excitation 405/10; emission 540/25 nm).
8. Detection reagent SteadyGlo Luciferase (Promega) was added to the assay plate.
10. Luminescence is then measured on the ViewLux imager equipped with a clear emission filter using a 2 sec exposure. All screening operations were performed on a fully integrated robotic system (Kalypsys) containing one RX-130 and two RX-90 anthropomorphic robotic arms (Staubli).
[…]
Potency is read from the fitted curve at half-maximal effect.

Potency, active:
CCC(C)Cn1c(O)cc2nn(-c3nc4ccccc4s3)c(=O)c-2c1C (centres undefined) 14.1 µM, CC(C)(C)CC(C)(C)NCC(O)COCCOc1ccc(Br)cc1 (centres undefined) 22.4 µM, CCc1ccc(CNC(=O)C2CCN(c3nnc(C)c4c(C)n(-c5ccc(C)cc5)nc34)CC2)cc1 31.6 µM, O=C(N/N=C/c1ccccc1O)/C(=C/c1ccccc1)CCO 3.55 µM, CCCOc1ccc(C(=O)C(CCC(CNCC)C(=O)c2ccc(OCCC)cc2)CNCC)cc1 (centres undefined) 17.8 µM, COc1ccc(C(=O)/C=C/Nc2ccccn2)cc1 8.91 µM, CCc1ccc2c(c1)NC(=O)C2(C)Cc1ccc(OC(F)(F)F)cc1 (centres undefined) 25.1 µM, O=[N+]([O-])c1ccc(C=Nc2ccc(Cl)cc2Cl)s1 12.6 µM, COc1ccc(C(=O)Nc2nc(-c3ccc(S(=O)(=O)N4CCOCC4)cc3)cs2)cc1 25.1 µM, Fc1ccc2[nH]c3c(N4CCSCC4)ncnc3c2c1 15.8 µM, O=C(/C=C/c1ccc([N+](=O)[O-])o1)NNC(=O)c1ccc(F)cc1 6.31 µM, COc1ccccc1OCCNCC(O)COc1cccc2[nH]c3ccccc3c12 (centres undefined) 28.2 µM, COc1ccc(/C=C2/SC(=O)N(CCCCCC(=O)Nc3ccccc3C(=O)O)C2=S)cc1 10 µM, CN1CCC[C@@H]1CCO[C@](C)(c1ccccc1)c1ccc(Cl)cc1 25.1 µM, Cc1cc(NC(=O)/C=C/C(=O)N(c2ccccc2C)C(C(=O)NC2CCCC2)c2ccc(F)cc2)no1 (centres undefined) 10 µM, CCCC(C(=O)OCCN(CC)CC)(c1ccccc1)c1ccccc1 31.6 µM, Cc1nnc(N2CCC(C(=O)Nc3ccc(F)cc3)CC2)c2nn(-c3ccc(Cl)cc3)c(C)c12 25.1 µM, c1c2c(cc3sc(N4CCCCC4)nc13)OCCO2 7.94 µM, C=CCn1c(C)cc(C2=NNC(=NCC)SC2)c1C 0.447 µM, CCc1c2c(nc3ccc(O)cc13)-c1cc3c(c(=O)n1C2)COC(=O)[C@]3(O)CC 0.0061 µM, O=C(Nc1nc2ccc([N+](=O)[O-])cc2s1)c1ccc(S(=O)(=O)N2CCCc3ccccc32)cc1 13.4 µM, CC(C)CC[n+]1ccn(C2=C([O-])c3ccccc3C(=O)/C2=N\S(=O)(=O)c2ccccc2)c1 31.6 µM

Potency, inactive:
CCN(CC)CCOC(=O)c1ccc(NC(=O)CNC(=O)c2ccccc2)cc1, COC(=O)c1ccc2c(c1)N(CC(=O)Nc1ccc(C)c(C)c1)C(=O)c1ccccc1S2, COc1ccc(CC(N)c2csc(NC(=O)Cc3ccccc3)n2)cc1 (centres undefined), Cc1ccc(-c2ncc(Cl)cc2-c2ccc(S(C)(=O)=O)cc2)cn1, Cc1ccc(S(=O)(=O)c2nc(-c3cccs3)oc2NCc2cccnc2)cc1, COC(=O)c1ccc2nc(-c3ccc(OC)c(OC)c3)c(Cc3ccccc3)n2c1, Cc1nc(Nc2ccccc2C)c2cnn(C)c2n1, CC(CN1CCCCC1)OC(=O)c1ccccc1Cl (centres undefined), O=C(Nc1nnc(-c2ccccc2F)s1)c1ccccc1F, O=C(O)CSc1c2c(nc3cc(C(=O)Nc4cccc(C(F)(F)F)c4)ccc13)CCCC2, Cc1nn(-c2ccc(F)cc2)c(-n2cccc2)c1C(=O)N1CCN(c2ccccc2)CC1, CCS(=O)(=O)N1CCc2cc(C(=O)NCc3ccc(OC)cc3)ccc21, O=C(NCc1ccccc1)C1CCN(S(=O)(=O)c2ccc3[nH]c(=O)ccc3c2)CC1, Cn1c(=O)c(C(=O)O)nn(-c2ccccc2)c1=O, CCOC(=O)Cn1c(=O)n(-c2ccccc2OC)c2nc(-c3cccc(F)c3)nc(C(N)=O)c21, Cc1ccc(NS(=O)(=O)c2cc3c(cc2Br)NC(=O)CO3)cc1C, Cc1oc2ccc(O)c(CN3CCOCC3)c2c1C(=O)Nc1cccc(Cl)c1C, COc1ccc(-c2noc(CSc3nnc(-c4ccccc4)n3-c3ccc(F)cc3)n2)c(OC)c1, O=C1NC(=O)C(=Cc2cccc(C(F)(F)F)c2)S1, CCOc1ccc(NS(=O)(=O)c2ccc(N)cc2)nn1, Cc1ccccc1NC(=O)Cn1c(=O)n(Cc2ccco2)c(=O)c2ccc(C(=O)NC3CCCC3)cc21, O=C(c1cccc(Cl)c1)N1CCN(CCc2ccncc2)CC1, Cc1cccc(C)c1NC(=O)c1ccc(N)cc1, O=C(NCc1ccc(F)cc1)c1ccc2nc(N3CCCCC3)sc2c1, COc1c(C)cc(C(O)c2ncc(-c3cccc(C(F)(F)F)c3)[nH]2)cc1C (centres undefined), COC(CCN(C)C)(c1ccccc1)c1ccccc1, CC(=O)Nc1cccc(-c2ccnc3c2CC(C)(C(=O)NCc2ccco2)O3)c1 (centres undefined), O=C(NC(c1ccc(Cl)cc1)c1cnccn1)C1CCN(Cc2ccc(Cl)cc2)CC1 (centres undefined), Cc1cc(C)cc(NC(=O)Cn2c(=O)c3ccccc3n3nncc23)c1, COc1ccc(NC(=O)Cn2c(=O)cc(C)c3c(C)nn(-c4cccc(Cl)c4C)c32)cc1OC, CCC(=O)N1CCc2cc(S(=O)(=O)NC(CC(C)C)C(=O)NCCc3cccc(C)c3)ccc21 (centres undefined), CCCS(=O)(=O)N1CCC(n2c(C(F)(F)F)nc3cccnc32)CC1, NC(=O)C1CCN(C(=O)c2cccc(NC(=O)c3nsc4ccccc34)c2)CC1, CN1CCN(CCCNC(=O)c2cc3c(=O)oc4ccccc4c3s2)CC1, Cc1cccn2c(=O)c3cc(C(=O)NC(C)c4ccccc4)c(=N)n(CCCO)c3nc12 (centres undefined), O=C(O)c1cc([N+](=O)[O-])c(Nc2cccc3ccccc23)c([N+](=O)[O-])c1, COc1ccc(CCNC(=O)CCCn2c(=O)c3ccccc3n(Cc3ccc(C)cc3)c2=O)cc1OC, COC(=O)Nc1nc2ccc(C(=O)C3CC3)cc2[nH]1, OCCC#Cc1ccc(N2C(c3ccsc3)=Cc3ccc(F)cc3C2c2c[nH]c3ccccc23)cc1 (centres undefined), CCOC(=O)c1c(C)oc2nc(C)nc(Nc3ccc(CC)cc3)c12, CN(CC(=O)Nc1ccccc1F)S(=O)(=O)c1ccc2c(c1)c(=O)n(C)c(=O)n2C, O=C(NC1CCCC1)C1CCN(C(=O)Nc2cccc(Cl)c2)CC1, CC(C)(C)c1ccc(S(=O)(=O)Nc2ccc(O)c(Sc3nc4ccccc4s3)c2)cc1, CC(C)Oc1ccc(CN2CCC(n3nccc3NC(=O)c3cccnc3)CC2)cc1, CN(C)CCN(C(=O)C1=COCCO1)c1nc2ccc(Cl)cc2s1, CCc1ccc(Nc2nn3c(=O)c4cc5c(cc4nc3s2)OCO5)cc1, O=C(CNC(=O)c1cccnc1)N/N=C/c1cc(Br)c(O)c(Br)c1, C[C@@H]1CCC[C@H](C)N1CCCC(O)(c1ccccc1)c1ccccn1 (some centres undefined), Cc1ccc(OCCn2c(CNc3ccccc3C)nc3ccccc32)cc1, Cc1ccc(S(=O)(=O)N(CC(=O)N/N=C/c2ccc(F)cc2)c2cccc3cccnc23)cc1, Cc1cccc(NC(=O)CSc2nc3c(oc4ccccc43)c(=O)n2-c2ccc(F)cc2)c1, CCOc1ccccc1CNC(=O)c1ccc(-n2c(C)cc3c2CCC(C)C3)cc1 (centres undefined), COc1ccc(Sc2ccc(NC(=O)c3cccc(Cl)c3)cc2C#N)cc1, COC(=O)c1cc(Cl)c(NC(C)=O)cc1OC, COc1cccc(-c2nc(S(=O)(=O)c3ccc(C)cc3)c(NCc3ccccc3)o2)c1, CCc1cc2c(-c3ccccc3)cc(=O)oc2c2c1OCN(Cc1ccc(C)cc1)C2, O=C(COc1ccc(Cl)cc1Cl)N/N=C/c1ccccn1, COc1ccc(NC(=O)CSC2=Nc3ccccc3C3=NC(CC(=O)NCc4ccccc4OC)C(=O)N23)cc1Cl (centres undefined), Cc1ccc(C)c(N2CCN(C(=O)CCc3nc4ccccc4[nH]3)CC2)c1, COc1cc(NS(=O)(=O)c2cccs2)cc(OC)c1, CN1C(=O)C[C@H](C(=O)N[C@@H](Cc2cnc[nH]2)C(=O)N2CCC[C@@H]2C(N)=O)NC1=O, COc1ccc(S(=O)(=O)NCCSc2nnnn2-c2ccccc2)cc1, Cc1oc2ccc(O)c(CN3CCC(C)CC3)c2c1C(=O)Nc1ccccc1, O=c1cc(CSc2ncn[nH]2)[nH]c2ccc(F)cc12, CC1(C(=O)NCc2cccc3ccccc23)CCN1Cc1ccc(-c2ccccc2)o1 (centres undefined), COC(=O)Cc1ccc(OCC(=O)Nc2ccc(OC(F)(F)F)cc2)cc1, C=C1C(=CC=C2CCC[C@]3(C)[C@@H]([C@H](C)C=C[C@H](C)C(C)C)CC[C@@H]23)C[C@@H](O)C[C@@H]1O, O=C(OCC(O)CO)c1ccccc1Nc1ccnc2c(C(F)(F)F)cccc12 (centres undefined), C=C1CCC2[C@](C)(CO)C(O)CC[C@]2(C)C1CC=C1C(=O)OCC1O (some centres undefined), CC(C)Sc1oc(-c2cccs2)nc1S(=O)(=O)c1ccc(Cl)cc1, COC(=O)c1c(NC(=O)C(C)Oc2ccc(Cl)c(C)c2)sc(C)c1C (centres undefined), Cn1c(=O)[nH]c(=O)c2c1nc(NCCc1ccccc1)n2Cc1ccc(F)cc1, COc1ccc(OCC(O)CNCCNc2nccc(C(F)(F)F)n2)cc1 (centres undefined), COc1ccc(C2CC(c3ccc([N+](=O)[O-])cc3)=NN2C(C)=O)cc1 (centres undefined), CN(C)CCNC(=O)Nc1cccc(Cl)c1Cl, COc1ccccc1CNC(=O)c1ccc(NC(=O)N2CC(C)Sc3ccccc32)cc1 (centres undefined), N=C1C(c2nc3ccccc3s2)=C(O)CN1NC(=O)c1ccc([N+](=O)[O-])cc1

From PubChem BioAssay AID1745845 (National Center for Advancing Translational Sciences (NCATS), 2022)
